{"source": "PubChem BioAssay (EPA / NIEHS)", "note": "“And” between values parts separate entries of the source, which are not always exact repeats. Equal values may be shown once. Results filed as inconclusive are left out. The source made the active and inactive calls. The calls were made as follows: active = hit-call score of the fitted dose curve at least 0.9, where 1 is the maximum; inconclusive = response in the unintended direction; inactive = score below 0.9."}
{"assay": "CCTE_Mundy_HCI_Cortical_Synap_Neur_Matur_NeuronCount: CCTE's Synaptogenesis and Neurite Maturation Assay in rat cortical cells for Neuron Count, Mundy Lab (AID 2284242);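 as to AC50: hits reduce neuron count versus DMSO baseline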", "protocol": "CCTE_Mundy_HCI_Cortical_Synap&Neurite_Matur is a multiplexed, cell-based-readout assay that uses rat primary cortical cells with measurements taken at 288.33 hours after chemical dosing in a microplate: 96-well plate.CCTE_Mundy_HCI_Cortical_Synap_Neur_Matur_NeuronCount is one of eight components of the CCTE_Mundy_HCI_Cortical_Synap&Neurite_Matur assay. It measures cell viability related to number of neurons using High Content Imaging of fluorescently labelled markers.[…] Using a type of morphology reporter, loss -of-signal activity can be used to understand developmental effects.\nCells are plated onto 96 well plates and allowed 2 hr for attachment to the substrate. At days in vitro (DIV) 5, Cytosine Arabinoside (AraC) is added to arrest glial cell growth. Chemicals are dosed and a media change is performed at DIV 7 of differentiation and is continued through DIV 12 when the experiment is terminated. Cells are fixed with […] and Hoechst Dye. Cells are stained using Millipore Mouse anti-MAP2MAB3418 (1:800) and Millipore Rabbit anti-Synaptophysinsc-1750 (1:250) primary antibodies and Alexa Fluor-488 goat anti-mouse and AlexaFluor-546 goat anti-rabbit secondary antibodies to label neuronal cell nuclei, synapses and neurites. A Cellomics ArrayScan VTi HCS Reader is used for automated image acquisition and analysis of neurite outgrowth."}
{"smiles": "C=CCC1=C(C)[C@@H](OC(=O)[C@@H]2[C@@H](C=C(C)C)C2(C)C)CC1=O", "AC50": "26.6 µM (active)"}
{"smiles": "COP(N)(=O)SC", "note": "(stereo not drawn)", "outcome": "inactive"}
{"smiles": "Cc1ccc(-c2c(Cl)nc(C#N)n2S(=O)(=O)N(C)C)cc1", "AC50": "50 µM (active)"}
{"smiles": "CCCCOC(=O)c1ccccc1C(=O)OCCCC", "AC50": "81.3 µM (active)"}
{"smiles": "N#Cc1nn(-c2c(Cl)cc(C(F)(F)F)cc2Cl)c(N)c1S(=O)C(F)(F)F", "note": "(stereo not drawn)", "AC50": "15 µM (active)"}
{"smiles": "CO/C=C(/C(=O)OC)c1ccccc1Oc1cc(Oc2ccccc2C#N)ncn1", "AC50": "3.73 µM (active)"}
{"smiles": "CCCCC(CC)COC(=O)c1ccccc1C(=O)OCC(CC)CCCC", "note": "(stereo not drawn)", "AC50": "7.31 µM (active) and 5.3 µM (active)"}
{"smiles": "CN(C)C(=S)SSC(=S)N(C)C", "AC50": "0.0653 µM (active)"}
{"smiles": "CCOC(=O)CC(SP(=S)(OC)OC)C(=O)OCC", "note": "(stereo not drawn)", "AC50": "50 µM (active)"}
{"smiles": "COP(=S)(OC)Oc1nc(Cl)c(Cl)cc1Cl", "AC50": "25.7 µM (active)"}
{"smiles": "CC(C)(C)c1ccc(CSc2cnn(C(C)(C)C)c(=O)c2Cl)cc1", "AC50": "0.000347 µM (active)"}
{"smiles": "CCOc1cc(Oc2ccc(C(F)(F)F)cc2Cl)ccc1[N+](=O)[O-]", "AC50": "15 µM (active)"}
{"smiles": "COC(=O)N(OC)c1ccccc1COc1ccn(-c2ccc(Cl)cc2)n1", "AC50": "0.0487 µM (active)"}
